Reference: ChEMBL document CHEMBL1961873, “Compounds: GSK PKIS; Assays: Nanosyn kinase panel” (2012)

The compounds below were run against Serine/threonine-protein kinase Nek7 (Homo sapiens) (UniProt Q8TDX7). Conditions: at 0.1 µM.
Serine/threonine-protein kinase Nek7 (Homo sapiens), sequence (Q8TDX7 whole entry, looked up): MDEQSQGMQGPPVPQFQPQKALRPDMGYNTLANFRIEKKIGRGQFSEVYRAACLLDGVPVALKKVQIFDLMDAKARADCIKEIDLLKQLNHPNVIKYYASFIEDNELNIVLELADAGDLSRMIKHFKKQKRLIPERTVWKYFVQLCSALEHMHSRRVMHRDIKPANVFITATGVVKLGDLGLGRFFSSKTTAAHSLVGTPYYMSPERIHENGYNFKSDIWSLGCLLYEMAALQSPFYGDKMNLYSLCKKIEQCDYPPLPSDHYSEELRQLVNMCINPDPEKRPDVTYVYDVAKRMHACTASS

First: CCS(=O)(=O)c1ccc(OC)c(Nc2ncc(-c3cccc(OC)c3)o2)c1
Second: CCS(=O)(=O)c1ccc(OC)c(Nc2nccc(N(C)c3ccc4c(C)n[nH]c4c3)n2)c1
The inhibition of the first is higher: 2.84% for the first, 2.57% for the second.

Going from `CCn1c(-c2nonc2N)nc2c(C#CC(C)(C)O)nc(OCCNC)cc21` to `CCOc1nccc2c1nc(-c1nonc1N)n2CC`, the inhibition falls from 4.06% to 2.9%.

Compared with `CN1CCN(C(=O)c2ccc(NC(=O)Nc3ccc(N(C)c4ccnc(Nc5ccc(CS(C)(=O)=O)cc5)n4)cc3)cc2)CC1`, `COC(=O)Nc1nc2cc(Oc3ccc(NC(=O)Nc4cccc(Br)c4)cc3)ccc2[nH]1` is higher in inhibition: 2.05% for the first, 3.11% for the second.

Compared with `CC(C)c1ccc(Nc2nccc(-c3cnn4ncccc34)n2)cc1`, `N#Cc1cccc(Nc2nccc(-c3cnn4ncccc34)n2)c1` is lower in inhibition: 3.35% for the first, -4.91% for the second.

Going from `c1ccc(Cc2nc3ccc(Nc4ncnc5ccccc45)cc3[nH]2)cc1` to `COc1ccc2ncnc(Nc3ccc(OCc4ccccc4)cc3)c2c1`, the inhibition falls from 3.7% to 2.47%.

Going from `Cc1ccc(C(=O)NC2CC2)cc1-c1ccc2[nH]ncc2c1` to `CS(=O)(=O)Nc1cccc(-c2ccc3c(NC(=O)C4CC4)n[nH]c3c2)c1`, the inhibition rises from -7.62% to 2.34%.

Going from `NC(=O)c1sc(-n2cnc3ccccc32)cc1OCc1ccccc1Br` to `NS(=O)(=O)c1ccc(-c2cc3ccncc3cc2OCc2ccccc2)cc1`, the inhibition rises from 3.33% to 5.28%.

First: c1ccc(Nc2ncc(-c3ccccc3)o2)cc1
Second: Cc1ccc2c(-c3ccnc(Nc4cccc(C(F)(F)F)c4)n3)c(-c3ccccc3)nn2n1
The inhibition of the first is higher: 3.1% for the first, 0.74% for the second.

First: CCCN1CCCC(c2ccc(Nc3nc(Nc4cc(F)ccc4C(N)=O)c4cc[nH]c4n3)c(OC)c2)C1 (stereo unspecified)
Second: CN(C)C(=O)O[C@H]1CN[C@H](C#Cc2cc3ncnc(Nc4ccc(OCc5cccc(F)c5)c(Cl)c4)c3s2)C1
The inhibition of the first is higher: 6.42% for the first, 3.6% for the second.

First: Nc1ccc(C#Cc2cncnc2Nc2ccc(OCc3cccc(F)c3)c(Cl)c2)cc1
Second: O=S(=O)(CCOCc1ccc(-c2ccc3ncnc(Nc4ccc(OCc5cccc(F)c5)c(Cl)c4)c3c2)o1)c1ccccc1
The inhibition of the first is lower: 1.31% for the first, 1.66% for the second.

Going from `O=C1Nc2ccc(-c3cccnc3)cc2C1=Cc1cc(Br)c(O)c(Br)c1` to `COC(=O)c1ccc2c(c1)C(=Cc1cc(Br)c(O)c(Br)c1)C(=O)N2`, the inhibition falls from 5.27% to 4.31%.

Compared with `COc1cccc(-n2ncc3c(N/N=C/c4ccc(S(C)(=O)=O)cc4)ncnc32)c1`, `COc1cccc(-n2ncc3c(N/N=C/c4ccc(C)cc4)ncnc32)c1` is higher in inhibition: 3.45% for the first, 4.05% for the second.

First: Cc1ccc2c(-c3ccnc(Nc4ccc5c(c4)OCCO5)n3)c(-c3ccc(C(F)(F)F)cc3)nn2n1
Second: OCc1ccc(-c2nc(-c3ccccn3)c(-c3ccc4c(c3)OCO4)[nH]2)cc1
The inhibition of the first is lower: -0.01% for the first, 3.26% for the second.

Compared with `CCn1c(-c2nonc2N)nc2ccc(F)cc21`, `COc1cccc(-n2nc(C)c3c(N/N=C(\C)c4ccncc4)ncnc32)c1` is lower in inhibition: 5.72% for the first, 0.76% for the second.

First: N#Cc1c(NC(=O)c2ccccc2F)sc2c1CCCC2
Second: [O-][S+]1CCN(Cc2ccc(-c3ccc4ncnc(Nc5ccc(OCc6ccccc6)c(Cl)c5)c4c3)o2)CC1
The inhibition of the first is lower: -2.18% for the first, 1.32% for the second.

First: NS(=O)(=O)c1ccc(N/N=C2\C(=O)Nc3ccc(Cl)cc32)cc1
Second: Cc1ccc(O)cc1Nc1ccnc2ccc(S(C)(=O)=O)cc12
The inhibition of the first is lower: 2.88% for the first, 5.32% for the second.

With `COc1cc(/C=N/Nc2ncnc3c2cnn3C(C)C)ccc1O` the inhibition was 5.39%.

The compounds below were run against Serine/threonine-protein kinase Nek7 (Homo sapiens) (UniProt Q8TDX7). Conditions: at 1 µM.

Going from `CCS(=O)(=O)c1ccc(OC)c(Nc2ncc(-c3cccc(OC)c3)o2)c1` to `CCS(=O)(=O)c1ccc(OC)c(Nc2nccc(N(C)c3ccc4c(C)n[nH]c4c3)n2)c1`, the inhibition rises from 2.42% to 5.28%.

Going from `CCn1c(-c2nonc2N)nc2c(C#CC(C)(C)O)nc(OCCNC)cc21` to `CCOc1nccc2c1nc(-c1nonc1N)n2CC`, the inhibition falls from 9.15% to 3.26%.

First: CN1CCN(C(=O)c2ccc(NC(=O)Nc3ccc(N(C)c4ccnc(Nc5ccc(CS(C)(=O)=O)cc5)n4)cc3)cc2)CC1
Second: COC(=O)Nc1nc2cc(Oc3ccc(NC(=O)Nc4cccc(Br)c4)cc3)ccc2[nH]1
The inhibition of the first is higher: 5.08% for the first, 2.69% for the second.

First: CC(C)c1ccc(Nc2nccc(-c3cnn4ncccc34)n2)cc1
Second: N#Cc1cccc(Nc2nccc(-c3cnn4ncccc34)n2)c1
The inhibition of the first is higher: 4.87% for the first, 4.18% for the second.

Compared with `c1ccc(Cc2nc3ccc(Nc4ncnc5ccccc45)cc3[nH]2)cc1`, `COc1ccc2ncnc(Nc3ccc(OCc4ccccc4)cc3)c2c1` is lower in inhibition: 3.14% for the first, 2.49% for the second.

Compared with `Cc1ccc(C(=O)NC2CC2)cc1-c1ccc2[nH]ncc2c1`, `CS(=O)(=O)Nc1cccc(-c2ccc3c(NC(=O)C4CC4)n[nH]c3c2)c1` is higher in inhibition: -4.5% for the first, 1.08% for the second.

First: NC(=O)c1sc(-n2cnc3ccccc32)cc1OCc1ccccc1Br
Second: NS(=O)(=O)c1ccc(-c2cc3ccncc3cc2OCc2ccccc2)cc1
The inhibition of the first is higher: 9.69% for the first, 4.88% for the second.

Compared with `c1ccc(Nc2ncc(-c3ccccc3)o2)cc1`, `Cc1ccc2c(-c3ccnc(Nc4cccc(C(F)(F)F)c4)n3)c(-c3ccccc3)nn2n1` is lower in inhibition: 9.54% for the first, 5.29% for the second.

Going from `CCCN1CCCC(c2ccc(Nc3nc(Nc4cc(F)ccc4C(N)=O)c4cc[nH]c4n3)c(OC)c2)C1` (stereo unspecified) to `CN(C)C(=O)O[C@H]1CN[C@H](C#Cc2cc3ncnc(Nc4ccc(OCc5cccc(F)c5)c(Cl)c4)c3s2)C1`, the inhibition falls from 7.03% to 2.54%.

Compared with `Nc1ccc(C#Cc2cncnc2Nc2ccc(OCc3cccc(F)c3)c(Cl)c2)cc1`, `O=S(=O)(CCOCc1ccc(-c2ccc3ncnc(Nc4ccc(OCc5cccc(F)c5)c(Cl)c4)c3c2)o1)c1ccccc1` is higher in inhibition: 1.32% for the first, 5.83% for the second.

First: O=C1Nc2ccc(-c3cccnc3)cc2C1=Cc1cc(Br)c(O)c(Br)c1
Second: COC(=O)c1ccc2c(c1)C(=Cc1cc(Br)c(O)c(Br)c1)C(=O)N2
The inhibition of the first is lower: 4.87% for the first, 8.9% for the second.

Compared with `COc1cccc(-n2ncc3c(N/N=C/c4ccc(S(C)(=O)=O)cc4)ncnc32)c1`, `COc1cccc(-n2ncc3c(N/N=C/c4ccc(C)cc4)ncnc32)c1` is higher in inhibition: 2.28% for the first, 10.1% for the second.

Compared with `Cc1ccc2c(-c3ccnc(Nc4ccc5c(c4)OCCO5)n3)c(-c3ccc(C(F)(F)F)cc3)nn2n1`, `OCc1ccc(-c2nc(-c3ccccn3)c(-c3ccc4c(c3)OCO4)[nH]2)cc1` is higher in inhibition: 0% for the first, 2.28% for the second.

First: CCn1c(-c2nonc2N)nc2ccc(F)cc21
Second: COc1cccc(-n2nc(C)c3c(N/N=C(\C)c4ccncc4)ncnc32)c1
The inhibition of the first is higher: 3.91% for the first, 2.39% for the second.

Compared with `N#Cc1c(NC(=O)c2ccccc2F)sc2c1CCCC2`, `[O-][S+]1CCN(Cc2ccc(-c3ccc4ncnc(Nc5ccc(OCc6ccccc6)c(Cl)c5)c4c3)o2)CC1` is higher in inhibition: 0.08% for the first, 5.75% for the second.

First: NS(=O)(=O)c1ccc(N/N=C2\C(=O)Nc3ccc(Cl)cc32)cc1
Second: Cc1ccc(O)cc1Nc1ccnc2ccc(S(C)(=O)=O)cc12
The inhibition of the first is lower: 3.63% for the first, 4.35% for the second.

`COc1cc(/C=N/Nc2ncnc3c2cnn3C(C)C)ccc1O` showed an inhibition of 2.72%.
